{"source": "paper PMC11062922", "about": "(Nature Chemical Biology, 2023)", "set-up_in_all_cases": "species or system human, MV4-11 + K-562 + COLO205 + SK-N-BE2 + OVCAR-8", "key": {"[1]": {"tested_on": "AKT1", "conditions": "read-out: apparent Kd, n = 1"}, "[2]": {"tested_on": "MAP2K1", "conditions": "read-out: apparent Kd, n = 1"}, "[3]": {"tested_on": "NQO2", "conditions": "read-out: apparent Kd, n = 1"}, "[4]": {"tested_on": "ERCC2", "conditions": "read-out: apparent Kd; compound concentrations: 100 nM and 1000 nM (sheet 'Samples'), CATDS: 0.17876672107785799; n = 1"}, "[5]": {"tested_on": "CSNK1D", "conditions": "read-out: apparent Kd, n = 1"}, "[6]": {"tested_on": "EPHB2", "conditions": "read-out: apparent Kd; compound concentrations: 100 nM and 1000 nM (sheet 'Samples'), CATDS: 3.4039918374270103E-2; n = 1"}, "[7]": {"tested_on": "MAPK11", "conditions": "read-out: apparent Kd, n = 1"}, "[8]": {"tested_on": "CDK16", "conditions": "read-out: apparent Kd; compound concentrations: 100 nM and 1000 nM (sheet 'Samples'), CATDS: 7.8370889513180206E-2; n = 1"}, "[9]": {"tested_on": "CSNK1A1", "conditions": "read-out: apparent Kd, n = 1"}, "[10]": {"tested_on": "RIOK2", "conditions": "read-out: apparent Kd; compound concentrations:100 nM and 1000 nM (sheet 'Samples'); n = 1"}, "[11]": {"tested_on": "TGFBR2", "conditions": "read-out: apparent Kd; compound concentrations:100 nM and 1000 nM (sheet 'Samples'); n = 1"}, "[12]": {"tested_on": "PKN3", "conditions": "read-out: apparent Kd, n = 1"}, "[13]": {"tested_on": "PDGFRB", "conditions": "read-out: apparent Kd; compound concentrations:100 nM and 1000 nM (sheet 'Samples'); n = 1"}, "[14]": {"tested_on": "MAP4K5", "conditions": "read-out: apparent Kd; compound concentrations:100 nM and 1000 nM (sheet 'Samples'); n = 1"}, "[15]": {"tested_on": "MAPK10", "conditions": "read-out: apparent Kd; compound concentrations: 100 nM and 1000 nM (sheet 'Samples'), CATDS: 4.9321772364443003E-2; n = 1"}, "[16]": {"conditions": "compound concentrations:100 nM and 1000 nM (sheet 'Samples')"}}, "note": "Read-outs that look alike come from different tables or passages of the source."}
{"smiles": "COc1cc(N2CCN(C(C)C)CC2)ccc1Nc1nc(Nc2cccc(F)c2C(=O)O)c2cc[nH]c2n1", "note": "[GSK1819799A]", "values": [{"measurement": "potency estimated from few doses", "setting": "[1]; compound concentrations: 100 nM and 1000 nM (sheet 'Samples'), CATDS: 4.312239107291E-2", "result": 1940, "unit": "nM"}, {"measurement": "potency estimated from few doses", "setting": "[2]; compound concentrations: 100 nM and 1000 nM (sheet 'Samples'), CATDS: 4.3561445001152499E-2", "result": 1870, "unit": "nM"}]}
{"smiles": "Cl.Fc1cccc(COc2ccc(Nc3ncnc4cc(-c5ccc[nH]5)sc34)cc2Cl)c1", "note": "[GW693881A]", "values": [{"measurement": "potency estimated from few doses", "setting": "[3]; compound concentrations: 100 nM and 1000 nM (sheet 'Samples'), CATDS: 0.24245202120631801", "result": 560, "unit": "nM"}]}
{"smiles": "CCCN1CCC(Oc2cc(Nc3nc(Nc4cccc(F)c4C(N)=O)c4cc[nH]c4n3)c(OC)cc2Cl)CC1", "note": "[GSK1713088A]", "values": [{"measurement": "potency estimated from few doses", "setting": "[4]", "result": 2040, "unit": "nM"}]}
{"smiles": "Cc1ccc(CC(=O)N2CCc3cc(-c4cn(C)c5ncnc(N)c45)ccc32)cc1", "note": "[GSK2634758A]", "values": [{"measurement": "potency estimated from few doses", "setting": "[3]; compound concentrations: 100 nM and 1000 nM (sheet 'Samples'), CATDS: 0.188092935593722", "result": 1120, "unit": "nM"}]}
{"smiles": "Cn1cc(C2=C(c3cccc([N+](=O)[O-])c3)C(=O)NC2=O)c2ccccc21", "note": "[RO0317474-000]", "values": [{"measurement": "potency estimated from few doses", "setting": "[3]; compound concentrations: 100 nM and 1000 nM (sheet 'Samples'), CATDS: 0.12983117909003999", "result": 1960, "unit": "nM"}]}
{"smiles": "CC(=O)Nc1ccc2c(C3=C(c4cn(C)c5ccccc45)C(=O)NC3=O)cn(C)c2c1", "note": "[RO0317596-000]", "values": [{"measurement": "potency estimated from few doses", "setting": "[3]; compound concentrations: 100 nM and 1000 nM (sheet 'Samples'), CATDS: 0.111698981376187", "result": 1590, "unit": "nM"}]}
{"smiles": "Cc1ccc(NC(=O)c2ccc(Cl)cc2)cc1-c1ccc(C(=O)Nc2ccncc2)cc1", "note": "[GSK1398467A]", "values": [{"measurement": "potency estimated from few doses", "setting": "[5]; compound concentrations: 100 nM and 1000 nM (sheet 'Samples'), CATDS: 0.16187565637937301", "result": 2020, "unit": "nM"}]}
{"smiles": "Cn1cc(C2=C(c3cn(CCCCCO)c4ccccc34)C(=O)NC2=O)c2ccccc21", "note": "[RO0318053-000]", "values": [{"measurement": "potency estimated from few doses", "setting": "[3]; compound concentrations: 100 nM and 1000 nM (sheet 'Samples'), CATDS: 9.2585577918862794E-2", "result": 959, "unit": "nM"}]}
{"smiles": "COc1ccc(C2=C(c3cn(C)c4ccccc34)C(=O)NC2=O)cc1OC", "note": "[RO3206363-000]", "values": [{"measurement": "potency estimated from few doses", "setting": "[1]; compound concentrations: 100 nM and 1000 nM (sheet 'Samples'), CATDS: 7.5592220710657507E-2", "result": 180, "unit": "nM"}, {"measurement": "potency estimated from few doses", "setting": "[6]", "result": 1430, "unit": "nM"}, {"measurement": "potency estimated from few doses", "setting": "[3]; compound concentrations: 100 nM and 1000 nM (sheet 'Samples'), CATDS: 4.2100406306544602E-2", "result": 722, "unit": "nM"}]}
{"smiles": "COc1ccc(-c2nn3ncccc3c2-c2ccnc(Nc3ccc4c(c3)OCCO4)n2)cc1", "note": "[GW827106X]", "values": [{"measurement": "potency estimated from few doses", "setting": "[5]; compound concentrations: 100 nM and 1000 nM (sheet 'Samples'), CATDS: 4.1816048723515499E-2", "result": 2430, "unit": "nM"}, {"measurement": "potency estimated from few doses", "setting": "[7]; compound concentrations: 100 nM and 1000 nM (sheet 'Samples'), CATDS: 6.1190831662216998E-2", "result": 956, "unit": "nM"}]}
{"smiles": "Cn1cc(C2=C(c3ccccc3[N+](=O)[O-])C(=O)NC2=O)c2ccccc21", "note": "[RO0317753-000]", "values": [{"measurement": "potency estimated from few doses", "setting": "[8]", "result": 1340, "unit": "nM"}, {"measurement": "potency estimated from few doses", "setting": "[3]; compound concentrations: 100 nM and 1000 nM (sheet 'Samples'), CATDS: 7.9210826703434503E-2", "result": 1280, "unit": "nM"}]}
{"smiles": "Fc1ccc(-c2ncn(C3CCNCC3)c2-c2ccnc(Oc3ccc4c(c3)OCO4)n2)cc1", "note": "[SB-250715]", "values": [{"measurement": "potency estimated from few doses", "setting": "[1]; [16]", "result": 2330, "unit": "nM"}, {"measurement": "potency estimated from few doses", "setting": "[9]; [16]", "result": 1300, "unit": "nM"}, {"measurement": "potency estimated from few doses", "setting": "[5]; [16]", "result": 271, "unit": "nM"}, {"measurement": "potency estimated from few doses", "setting": "[2]; [16]", "result": 1050, "unit": "nM"}, {"measurement": "potency estimated from few doses", "setting": "[7]; [16]", "result": 40.4, "unit": "nM"}, {"measurement": "potency estimated from few doses", "setting": "[10]", "result": 1920, "unit": "nM"}]}
{"smiles": "NC(=O)c1cccnc1COc1cc(-c2ccc(N3CCOCC3)nc2)cc2ncccc12", "note": "[BI01125081]", "values": [{"measurement": "potency estimated from few doses", "setting": "[11]", "result": 1310, "unit": "nM"}]}
{"smiles": "COc1cc(F)c(F)c(F)c1C(=O)c1cnc(NC2CCN(S(C)(=O)=O)CC2)nc1N", "note": "[RO4600703-000]", "values": [{"measurement": "potency estimated from few doses", "setting": "[3]; [16]", "result": 426, "unit": "nM"}]}
{"smiles": "Nc1c(C(=O)c2ccccc2)cnn1-c1ccc(F)cc1", "note": "[RO1151246-000]", "values": [{"measurement": "potency estimated from few doses", "setting": "[1]; [16]", "result": 1460, "unit": "nM"}, {"measurement": "potency estimated from few doses", "setting": "[2]; [16]", "result": 1470, "unit": "nM"}, {"measurement": "potency estimated from few doses", "setting": "[7]; [16]", "result": 1420, "unit": "nM"}, {"measurement": "potency estimated from few doses", "setting": "[12]; [16]", "result": 2070, "unit": "nM"}, {"measurement": "potency estimated from few doses", "setting": "[10]", "result": 1700, "unit": "nM"}]}
{"smiles": "CCS(=O)(=O)c1ccc(OC)c(Nc2ncc(-c3cccc(F)c3)o2)c1", "note": "[GW621970X_KCGS]", "values": [{"measurement": "potency estimated from few doses", "setting": "[13]", "result": 1960, "unit": "nM"}]}
{"smiles": "COc1cc2ncn(-c3cc(OCc4sccc4Cl)c(C(N)=O)s3)c2cc1OC", "note": "[GSK448459A]", "values": [{"measurement": "potency estimated from few doses", "setting": "[14]", "result": 30.8, "unit": "nM"}]}
{"smiles": "COc1ccc(C2=C(Nc3cccc(O)c3)C(=O)NC2=O)cc1", "note": "[SB-390766]", "values": [{"measurement": "potency estimated from few doses", "setting": "[11]", "result": 2030, "unit": "nM"}]}
{"smiles": "N#Cc1ccc(-c2cc(-c3c[nH]nc3-c3ccccn3)ccn2)cc1", "note": "[GW693028X]", "values": [{"measurement": "potency estimated from few doses", "setting": "[3]; [16]", "result": 773, "unit": "nM"}]}
{"smiles": "Nc1nccc(-c2c(-c3ccc(F)cc3)ncn2C2CCC(O)CC2)n1", "note": "(centres unmarked) [SB-223133]", "values": [{"measurement": "potency estimated from few doses", "setting": "[9]; compound concentrations: 100 nM and 1000 nM (sheet 'Samples'), CATDS: 0.114009601510889", "result": 15, "unit": "nM"}, {"measurement": "potency estimated from few doses", "setting": "[5]; compound concentrations: 100 nM and 1000 nM (sheet 'Samples'), CATDS: 0.391959397884028", "result": 1.72, "unit": "nM"}, {"measurement": "potency estimated from few doses", "setting": "[15]", "result": 110, "unit": "nM"}, {"measurement": "potency estimated from few doses", "setting": "[7]; compound concentrations: 100 nM and 1000 nM (sheet 'Samples'), CATDS: 2.6556217045786298E-2", "result": 1140, "unit": "nM"}, {"measurement": "potency estimated from few doses", "setting": "[12]; compound concentrations: 100 nM and 1000 nM (sheet 'Samples'), CATDS: 2.84976438170014E-2", "result": 794, "unit": "nM"}]}
